The values below come from ChEMBL document CHEMBL1157539, “Thousands of chemical starting points for antimalarial lead identification” (Nature, 2010).

Common to all, as to type: functional
Test [1] has as its system Plasmodium falciparum. As to the kind of experiment: GSK_TCMDC: Inhibition of Plasmodium falciparum 3D7 in whole red blood cells, using parasite LDH activity as an index of growth. Test compounds present at 2uM.
For test [2], the system named is Plasmodium falciparum. As to the kind of experiment: GSK_TCMDC: Inhibition of Plasmodium falciparum Dd2 in whole red blood cells, using parasite LDH activity as an index of growth. Test compounds present at 2uM.
A further test concerns HepG2. As to the kind of experiment: GSK_TCMDC: Percent inhibition of human HepG2 cell line. Test compounds present at 10uM.

`O=C(Nc1ccc(Cl)cc1F)N[C@H]1CCN(CCCCCNC(=O)C2CC2c2ccc(Cl)c(Cl)c2)C1` (stereo not given in full): the Inhibition with Plasmodium falciparum [1] was determined as 87%; with Plasmodium falciparum [2], 0%; in the test on HepG2, 29%.

With `CCCCNC(=N)Nc1ccc(OCCCOc2ccc(NC(=N)NCCCC)cc2)cc1`, the Inhibition in the test with Plasmodium falciparum [1] is on record as 96%; with Plasmodium falciparum [2] it was 97%; with HepG2 it was 15%.

With `Oc1ccc2[nH]c(-c3cccc(F)c3)nc2c1CN1CCC(O)(c2ccccc2)CC1`, the Inhibition with Plasmodium falciparum [1] came out at 97%; with Plasmodium falciparum [2], 72%; with HepG2, 21%.

On to `O=C(NCCCN1CCC(N2CCCCC2)CC1)C1=Cc2cc(Br)ccc2OC1`, for which the Inhibition worked out at 100% in the test on Plasmodium falciparum [1], 19% with Plasmodium falciparum [2] and 26% in the test on HepG2.

In the case of `COc1ccc(-c2ccc(CNCc3ccsc3)cc2)cc1S(=O)(=O)NCCN1CCCC1.O=C(O)C(F)(F)F`, the figures for the Inhibition in the test on Plasmodium falciparum [1], in the test with Plasmodium falciparum [2] and in the test on HepG2 were 94%, 30% and 22%, respectively.

For `O=C(NCc1cccc(F)c1)Nc1ccc(-c2cccc(-c3nc4cc(F)ccc4[nH]3)c2)cc1`, the figures for the Inhibition with Plasmodium falciparum [1], in the test with Plasmodium falciparum [2] and with HepG2 were 88%, 2% and 31%, respectively.

Regarding `COc1ccccc1Nc1nc(C)cc(NCc2ccc(-c3c(C)noc3C)cc2)n1`, the figures for the Inhibition in the test on Plasmodium falciparum [1], in the test with Plasmodium falciparum [2] and in the test on HepG2 were 98%, 13% and 12%, respectively.

As to `CCCC(C)c1cnc2nc(N)nc(N)c2c1C` (stereo not given), the Inhibition came out at 95% with Plasmodium falciparum [1], 1% in the test with Plasmodium falciparum [2] and 67% with HepG2.

`Cc1csc2nc(-c3ccccn3)nc(Nc3ccncn3)c12.O=C(O)C(F)(F)F`: the Inhibition is listed as 97% in the test with Plasmodium falciparum [1], 85% with Plasmodium falciparum [2] and 47% with HepG2.

`CC(=NNC(S)=NC(C)(C)C)c1ccccn1`: the Inhibition with Plasmodium falciparum [1] came out at 99%; in the test with Plasmodium falciparum [2], 100%; with HepG2, 63%.

Take `O=C(Nc1cccc(OC2CCN(Cc3ccsc3)CC2)c1)c1ccc(C(F)(F)F)cc1.O=C(O)C(F)(F)F`: the Inhibition in the test with Plasmodium falciparum [1] stood at 98%; in the test on Plasmodium falciparum [2] it was 5%; in the test on HepG2 it was 25%.

Take `CN1CCC(N2CCN(c3ccc4c(=O)nc(CCc5cccc(F)c5F)n(CC(=O)N(C)Cc5ccc(-c6ccc(C(F)(F)F)cc6)cc5)c4n3)CC2)CC1.O=C(O)C(O)C(O)C(=O)O`: the Inhibition turned out to be 100% with Plasmodium falciparum [1], 99% with Plasmodium falciparum [2] and 15% in the test with HepG2.

Consider `O=C(Cc1cccc(Cl)c1)Nc1cccc(-c2c[nH]c3nc(Nc4cccc(O)c4)ncc23)c1.O=C(O)C(F)(F)F`, for which the Inhibition with Plasmodium falciparum [1] is 100%; in the test on Plasmodium falciparum [2] it was 74%; in the test on HepG2, 23%.

`O=C(/C=C/c1ccccc1Cl)Nc1ccc(Br)c(OCCN2CCN(CCN3CCOCC3)CC2)c1.O=C(O)C(=O)O`: the Inhibition with Plasmodium falciparum [1] was 98%; with Plasmodium falciparum [2] it was 91%; with HepG2, 22%.

For the compound `COc1ccc(-c2cccc(NC(=O)c3cccc(C#N)c3)c2)cc1CN(C)CCN(C)C.O=C(O)C(F)(F)F`, the Inhibition in the test on Plasmodium falciparum [1] worked out at 99%; in the test with Plasmodium falciparum [2], 21%; with HepG2, 0%.

Regarding `Br.COc1ccccc1CCCON1C(=N)N=C(N)NC1(C)C`, the Inhibition is on record as 95% with Plasmodium falciparum [1], 92% in the test with Plasmodium falciparum [2] and 68% in the test with HepG2.

In the case of `CC(CCCCC(=O)Nc1ccc(CC(C)NCCc2cccc(Cl)c2)cc1)NCCc1cccc(Cl)c1` (stereo not given), the Inhibition amounted to 91% with Plasmodium falciparum [1], 0% with Plasmodium falciparum [2] and 28% in the test on HepG2.

Take `Cl.c1ccc(Oc2ccc(Nc3ccnc4cc(-c5ccc(CN6CCNCC6)o5)ccc34)cc2)nc1`: the Inhibition was 100% in the test on Plasmodium falciparum [1], 99% in the test on Plasmodium falciparum [2] and 7% in the test with HepG2.

On to `O=C(O)C(F)(F)F.c1ccc(CN2CCC(NCc3ccc(-c4ccc(CNCc5cccnc5)cn4)cc3)CC2)cc1`, for which the Inhibition in the test on Plasmodium falciparum [1] is 97%; in the test with Plasmodium falciparum [2], 13%; in the test on HepG2 it was 0%.

As to `O=C(Nc1ccccc1)Nc1ccc(-n2ccc(C(F)(F)F)n2)cc1`, the Inhibition with Plasmodium falciparum [1] is 95%; in the test on Plasmodium falciparum [2], 85%; in the test on HepG2 it was 15%.

For the compound `COc1ccc([N+](=O)[O-])cc1N(Cc1ccccc1-c1ccccc1)S(=O)(=O)c1ccc(C(F)(F)F)cc1`, the Inhibition is 96% with Plasmodium falciparum [1], 66% in the test on Plasmodium falciparum [2] and 3% with HepG2.

As to `O=C(Cc1c[nH]cn1)Nc1cccc(-c2ccc(-c3nc4cc(C(F)(F)F)ccc4[nH]3)s2)c1`, the Inhibition worked out at 100% in the test on Plasmodium falciparum [1], 99% in the test with Plasmodium falciparum [2] and 5% in the test on HepG2.

As to `O=C(Nc1ccc(Oc2ccccc2)cc1)N(Cc1ccc(-c2cccc(CN3CCNCC3)c2)cc1)C1CCN(Cc2ccccc2)CC1.O=C(O)C(F)(F)F`, the figures for the Inhibition in the test on Plasmodium falciparum [1], in the test on Plasmodium falciparum [2] and in the test with HepG2 were 93%, 53% and 10%, respectively.

Consider `CCCOC(=O)C1=C(C)NC2=C(C(=O)CC(c3ccc(OC)c(OC)c3)C2)C1c1cccc(O)c1` (stereo not given), for which the Inhibition in the test with Plasmodium falciparum [1] is reported as 100%; in the test with Plasmodium falciparum [2] it was 99%; with HepG2, 0%.

In the case of `Cc1nnc2c(NC(=O)/C=C/c3ccc(OC(F)(F)F)cc3)cc3cc(Cl)ccc3n12`, the figures for the Inhibition in the test on Plasmodium falciparum [1], with Plasmodium falciparum [2] and in the test on HepG2 were 94%, 99% and 19%, respectively.

By Inhibition is commonly meant the drop in the measured response relative to a control, in per cent. High values mean a response far below the control, low ones a response near the control.
